MRP reversal: reversal of MRP1-mediated doxorubicin resistance, primary screen, H69AR cells, doxorubicin co-treatment; H69AR cells + 2 uM doxorubicin, CellTiter-Glo, 72 h; differential viability (reversal), % at 10 µM; actives 0.04% (n = 85,000); AID 602, 2007;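 active = viability drop by adding the cancer drug above about 55%, with treated viability meeting a 40% cutoff, limit read from the data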;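 note: viability without doxorubicin minus viability with 2 µM doxorubicin for each compound; larger differential means the compound sensitizes cells more to doxorubicin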
MRP1 act: H69AR viability gain despite doxorubicin, primary screen, MRP-1 activator project, H69AR cells, CellTiter-Glo; viability increase, % at 10 µM; viability rescue; AID 799, 2007; actives 0.61% (n = 140,000);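 active = viability gain under doxorubicin at or above a set limit, the compound median plus 3 SD, cut at about 4.7% in these data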;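 note: MRP-1 overexpressing cells given doxorubicin 25 µM after compound pretreatment; 18-22 h compound pretreatment then 72 h with doxorubicin before readout; 0% = doxorubicin-only wells and 100% = vehicle-treated cells without doxorubicin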
DAT uptake mod: changed hDAT dopamine uptake under cocaine IC80, either direction, primary screen, cocaine antagonist project, cell-based, LLC-PK1 hDAT, [14C]-dopamine uptake, MLSMR; Sodium-dependent dopamine transporter (Homo sapiens), Q01959; LLC-PK1 hDAT cells, [14C]-dopamine uptake with cocaine IC80; actives deviate in either direction; B-score at 10 µM; actives 1.3% (n = 110,000); AID 449768, 2010;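 active = Z score or B-score, a plate-position-corrected score, falls beyond the plate's 99.7% confidence bounds, in either direction; inactive = both scores lie inside the 99.7% bounds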;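 note: scored against the spread of the other compound wells on the same plate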
Starred values were filed as active, the others as inactive; . = no result given. This is a sample that favours compounds with a hit; in the whole collection about 1.5% have one here.

SMILES | MRP reversal | MRP1 act | DAT uptake mod
O=C(O)c1ccc(C(=O)c2ccc3c(c2)C(=O)N(Cc2ccco2)C3=O)cc1 | 3.6 | -1.2 | 0.258
Nn1cnnc1SCC(=O)Nc1ccc(C2CCCCC2)cc1 | 19.6 | -1.0 | 1.28*
Cc1ccc(NC(=O)COC(=O)c2sccc2C)cc1S(=O)(=O)N1CCOCC1 | . | 0.4 | .
N=c1c2c(n(Cc3ccc(F)cc3)c3c1CCC3)CCC2 | 11.1 | -0.5 | -5.18*
CCOC(=O)c1c(-c2ccc(F)cc2)csc1NC(=O)c1c(-c2ccccc2)noc1C | . | 7.5* | .
Cc1cccc(OCc2nnc(SCC(=O)N3c4ccccc4Sc4ccc(Cl)cc43)o2)c1 | . | -1.8 | .
Cc1ccc(C(=O)n2c(-c3ccccc3)cnc2SCC(=O)Nc2ccc(C)cc2C)cc1 | . | -1.4 | .
Cc1cccc2cc3c(N)c(C(=O)N4CCc5ccccc54)sc3nc12 | . | -2.1 | .
Cc1c(Cl)cccc1-n1c(SCC(=O)N(C)Cc2ccccc2)nnc1-c1ccncc1 | 12.7 | -3.9 | 3.8*
COc1ccccc1NS(=O)(=O)c1cc(NC(=O)/C=C/c2cccs2)ccc1N1CCOCC1 | . | 6.0* | .
O=C(NC1CCCC1)c1c[nH]c2ccc(F)cc2c1=O | -4.7 | 1.4 | 4.49*
Cc1ccc(N2C(=O)/C(=C\c3ccco3)SC2=S)cc1 | . | -2.2 | -0.502
CCOc1ccc2[nH]c(=O)c(CN(Cc3nnnn3Cc3ccco3)C3CCCCC3)cc2c1 | -12.0 | -5.1 | -0.247
Cc1cc(N2CCOCC2)ccc1/C=C\[N+](=O)[O-] | . | -4.7 | .
COc1ccc(OC)c(S(=O)(=O)NCc2cn3c(C)csc3n2)c1 | 7.7 | -0.3 | -0.0307
COc1cccc(OCc2nnc(SCC(=O)N3c4ccccc4Sc4ccc(Cl)cc43)o2)c1 | . | -3.3 | .
Cc1cc(C(=O)N2CCN(C(c3ccccc3)c3ccccc3)CC2)on1 | 3.4 | -1.1 | 0.407
N#CC1=C(N)N(c2ccc(Br)cc2)C2=C(C(=O)CCC2)C1c1cccnc1 (centres undefined) | 58.8* | -4.8 | .
O=C(c1c[nH]c2ccc(F)cc2c1=O)N1CCCCCC1 | 9.1 | 0.8 | -0.0018
CC(C)C(C(=O)NCc1ccco1)N(C(=O)CNS(=O)(=O)c1ccccc1)C1CCCC1 (centres undefined) | 11.1 | -4.2 | -0.521
Cc1ccc(C)c2nc(SCC(=O)N3CCCc4ccccc43)c(C#N)cc12 | . | 1.8 | -0.336
Cc1nc2ccccc2c(=O)n1/N=C/c1c(O)ccc2oc3c(c12)CCCC3 | -13.8 | 5.9* | .
Cc1cc(/C=C(\C#N)C(=O)NC2CCCCCC2)c(C)n1C | . | 2.9 | .
COC(=O)CSc1nc(NC(C)=O)nc(C)c1Br | 5.8 | -0.6 | -1.49
Cc1c(Br)c(C(F)(F)F)nn1CC(=O)NCc1ccccc1 | . | 0.1 | .
SMILES | MRP reversal | MRP1 act | DAT uptake mod
Cc1ccc2oc(-c3cccc(NC(=O)/C=C/c4cccc([N+](=O)[O-])c4)c3C)nc2c1 | . | -3.4 | .
COC(=O)/C(=C\c1ccc([N+](=O)[O-])o1)NC(=O)c1ccccc1 | . | -5.2 | 0.51
CCCOC(=O)Cc1n[nH]c(=O)[nH]c1=O | . | -0.2 | -2.21*
CCOC(=O)/C(C#N)=C1/SC(CC)C(=O)N1c1ccc(C)cc1 (centres undefined) | 2.3 | -0.3 | -2.8*
COc1ccccc1NC(=O)N(Cc1ccccc1)C1=NCC(C)S1 (centres undefined) | 32.4 | -4.3 | -3.71*
O=C(/C=C/NNC(=O)c1cccc(Br)c1)c1cccc(Br)c1 | -15.2 | -2.3 | 0.0854
NCCCCC(NC(=O)C1CCCN1C(=O)C1CSSCC(N)C(=O)NC(Cc2ccc(O)cc2)C(=O)NC(Cc2ccccc2)C(=O)NC(CCC(N)=O)C(=O)NC(CC(N)=O)C(=O)N1)C(=O)NCC(N)=O (centres undefined) | . | -0.2 | .
CCCCCc1c2c(cc(O)c1C(=O)O)OC(=O)c1c(cc(OC)cc1C(=O)CCCC)O2 | . | . | 5.3*
CCCN1CCC(=O)N([C@H](CSc2ccc(Br)cc2)c2ccccc2)CC1 | . | . | -0.00932
CCOC(=O)/C(C#N)=C1/C=CN(c2ccc(C)cc2)C=N1 | -2.5 | -1.1 | 0.815
CC(C)[C@@H]1C=C(C(=O)O)O[C@H](OCCCCO)C1 | . | . | 0.0698
CNC(=O)c1[nH]cnc1C(=O)N[C@@H](C)C(=O)OCc1ccccc1 | . | . | 2.4*
O=C(/C=C/c1cccs1)Nc1ccc(N2CCOCC2)c(S(=O)(=O)Nc2ccccc2Cl)c1 | . | -2.0 | .
COc1cc(/C=C(\C#N)c2ccccn2)ccc1OCC(=O)Nc1cccc(C(F)(F)F)c1 | . | -4.8 | .
O=C1C(c2ccc(F)cc2)N(Cc2ccc3c(c2)OCO3)C(=O)CN1C1CCCCCC1 (centres undefined) | 15.3 | -2.0 | 1.25
Cc1cccc(NC(=O)/C(=C\c2ccc([N+](=O)[O-])o2)NC(=O)c2ccc(Cl)cc2)c1 | . | 5.7* | .
COc1ccc(NC2=Nc3ccccc3N3C2=Nc2c(c(C)nn2-c2ccc(C)cc2)C3c2cccnc2)cc1 (centres undefined) | 3.4 | 8.8* | -0.229
CC1CC(C)CN(C(=S)Nc2ccc(OC(F)F)cc2)C1 (centres undefined) | . | -0.3 | .
